Only some compounds are listed: those with a hit (about 1.5% of all), similar ones and a draw of the others.
NALP1 yeast inh – inhibitors of NALP1 inflammasome in yeast | S. cerevisiae NALP1/ASC/caspase-1 growth, X-gal OD620, 72 h | inhibition, % at 10 µM | 0.61% of 280,000 active; in the data active means inhibition mostly above about 24%, no sharp cut-off; inactive means mostly below about 32%
GASC-1 inh – blocks human GASC-1 demethylase activity; Q9H3R0; GST-JMJD2C(1-420) H3K9me3 demethylation, DELFIA europium; inhibition, % at 2.35 µM; 0.069% of 330,000 active;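 active means more than half of a compound's replicate wells show inhibition beyond 50%, single wells judged on their own value; inconclusive means some, but no more than half, of replicates pass 50% inhibition; inactive means no replicate passes 50% inhibition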;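 further: signal counts dimethyl H3K9 product captured on neutravidin plate; 0% = median of DMSO wells and 100% = 0.3 times that DMSO median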
Target sequence (Q9H3R0 1-420 limits assumed): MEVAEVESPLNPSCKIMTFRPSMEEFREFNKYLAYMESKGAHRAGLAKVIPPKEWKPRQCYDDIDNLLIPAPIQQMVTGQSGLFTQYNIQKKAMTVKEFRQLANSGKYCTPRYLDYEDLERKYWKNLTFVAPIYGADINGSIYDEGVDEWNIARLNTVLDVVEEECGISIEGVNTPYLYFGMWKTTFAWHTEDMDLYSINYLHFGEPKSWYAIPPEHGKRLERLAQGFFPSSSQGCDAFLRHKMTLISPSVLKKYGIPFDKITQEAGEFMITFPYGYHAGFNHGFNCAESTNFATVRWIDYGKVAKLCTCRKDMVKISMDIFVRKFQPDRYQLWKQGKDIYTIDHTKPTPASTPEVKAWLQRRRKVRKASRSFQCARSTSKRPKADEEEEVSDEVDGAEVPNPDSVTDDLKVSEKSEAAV
NALP3 yeast inh – NALP3 inhibition in yeast | Yeast reconstituted NLRP3/ASC/caspase-1, beta-gal luminescence, 24 h | inhibition, % at 10 µM | 0.39% of 330,000 active;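 active means inhibition of 50% or more; inactive means inhibition below 50%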;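 further: plate controls were induced DMSO wells for no effect and uninduced yeast grown without galactose for full effect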
HDAC3 inhib – inhibitors of human histone deacetylase 3. O15379. inhibition, % at 8.3 µM. recombinant HDAC3, fluorogenic peptide/trypsin coupled, fluorescence. 0.15% of 320,000 active; in the data active means inhibition above about 26%, passing the limit was not always enough; inconclusive means no clear call, values can overlap the other calls
PolyA inh – blocks polyadenylation in yeast reporter cells. S. cerevisiae SKY197-pL101 polyadenylation reporter, beta-gal luminescence; efflux-impaired pdr1/pdr3 knockout yeast; score 100 = 6 SD above DMSO. activity score, % at 12 µM. 0.02% of 300,000 active;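 active means lowest replicate activity score at least 50, where 100 means six control SD above control mean; inconclusive means lowest score under 50 but half or more replicates reach 50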;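 further: yeast exposed to compound for 9 h at 30 °C; higher score means more reporter readthrough which indicates perturbed polyadenylation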
Efflux pump mplx – inhibitors of Candida antifungal efflux pumps expressed in yeast | 0.44% of 330,000 active | inhibition, % at 10 µM | S. cerevisiae Candida pump triplex, Nile Red efflux | AID 485275;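 active means plate passing quality check with inhibition over a set limit, or well fluorescence over plate mean plus 4 SD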;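 further: Nile Red retained in pooled yeast measured as flow cytometry median fluorescence; 0% = buffer negative control and 100% = Enniatin B positive control; higher means more Nile Red kept so more efflux inhibition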
Yeast cmpd fluor – flagged as fluorescent in efflux inhibitor counter-screen; S. cerevisiae AD/pABC3, compound fluorescence, flow cytometry; shares compounds with Efflux pump mplx; fluorescence ratio to DMSO, % at 10 µM; 4% of 1,700 active;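 active means fluorescence ratio to DMSO above its plate's cutoff, the plate mean ratio plus 5 SD, cut at about 210% in these data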;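 further: unstained yeast with no Nile Red so the signal is compound autofluorescence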
Mdr1 pump inh – blocks the Candida albicans Mdr1 efflux pump in yeast; shares compounds with Efflux pump mplx; S. cerevisiae AD/CaMDR1, Nile Red efflux, flow cytometry; inhibition, % at 10 µM; 1% of 1,700 active; in the data active means inhibition above about 26%;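 further: 0% = DMSO vehicle and 100% = reference inhibitor; higher means more Nile Red retained so more efflux inhibition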
CaCdr2 efflux inh – blocks the Candida albicans Cdr2 efflux pump in yeast; shares compounds with Efflux pump mplx; S. cerevisiae AD/CaCDR2, Nile Red retention, flow cytometry; Nile Red retention ratio vs DMSO, % at 10 µM; 4% of 1,700 active; AID 588520; in the data active means Nile Red retention ratio vs DMSO above about 190%;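 further: higher ratio means more blocking of Cdr2 efflux of the dye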
CaCdr1 efflux inh – inhibitors of Candida albicans Cdr1 efflux pump | shares compounds with Efflux pump mplx | S. cerevisiae AD/CaCDR1, Nile Red efflux, flow cytometry | inhibition, % at 10 µM | 1% of 1,700 active | AID 588522;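 active means inhibition above the screen-wide mean plus twice its standard deviation, cut at about 32% in these data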
Active calls of the source: *; ? = inconclusive; · = not tested or not shown; + = active, no number.

SMILES | NALP1 yeast inh | GASC-1 inh | NALP3 yeast inh | HDAC3 inhib | PolyA inh | Efflux pump mplx | Yeast cmpd fluor | Mdr1 pump inh | CaCdr2 efflux inh | CaCdr1 efflux inh
COc1ccc(OC)c2c1C(=O)C(Cl)=C(Cl)C2=O | 39* | -30 | 36 | -6 | -56 | 1.5* | 123 | 1 | 246* | 1
CCOC(=O)c1nc(SC)n(C)c1C(=O)OCC | 8 | -3 | · | 0 | 5 | 0 | · | · | · | ·
Cc1ccccc1-n1nc(C(=O)c2cccs2)cc(-c2nc3ccccc3[nH]2)c1=N | -7 | 3 | 5 | 6 | -11 | 0.3* | 95 | 0 | 104 | 0
COc1ccc(-n2ncc3c2CC(C)(C)CC3NC(=O)c2cn[nH]c2)cc1 (centres undefined) | 19 | 0 | 2 | 5 | 12 | 0 | 97 | 0 | 82 | 0
Cc1cc(N2CCCC2=O)ccc1S(=O)(=O)NC1CCCCC1 | 27 | -5 | 26 | 1 | 5 | 0 | · | · | · | ·
Cc1ccc(S(=O)(=O)N2CCOCC2)cc1NC(=O)COC(=O)CNC(=O)c1ccccc1 | 8 | 7 | 7 | -3 | -3 | 9.1* | 102 | 0 | 101 | 0
COc1ccc(CCNS(=O)(=O)c2c(C)[nH]c(C)c2C(=O)N2CCCCC2)cc1OC | 20 | 10 | 19 | 2 | 2 | 0 | · | · | · | ·
CNC(=S)N(CCc1cccc(C)c1)Cc1cc2cc(OC)c(OC)cc2[nH]c1=O | 0 | -7 | 23 | -8 | -4 | 1.7* | 106 | 0 | 94 | 0
CCOc1cc(Cl)c(S(=O)(=O)NCc2cccnc2)cc1Cl | 8 | 5 | 17 | -11 | -5 | 0 | · | · | · | ·
OCC[C@@H]1C[C@@H](O)[C@H](O)[C@@]2(Cc3ccccc3CCO2)O1 | 0 | -2 | 11 | -9 | 32 | 0 | · | · | · | ·
Cc1c(C)c2c(c(C)c1O)CCC(C)(C(=O)O)O2 (centres undefined) | · | · | -9 | 0 | · | 0 | · | · | · | ·
O=C(NN1C(=O)/C(=C/c2cccs2)SC1=S)c1ccccc1 | 31 | 7 | 20 | 2 | 4 | 0 | · | · | · | ·
Clc1ccc2c(N/N=C/c3ccccc3Br)ccnc2c1 | 52 | 2 | 30 | 4 | -12 | -2 | · | · | · | ·
CN(C)S(=O)(=O)c1ccc(NC(=O)CN2CCOCC2)cc1 | · | -2 | 3 | -2 | 12 | 0 | · | · | · | ·
COc1ccccc1C(=O)NCCC(=O)NCC(c1ccc(F)cc1)N1CCOCC1 (centres undefined) | · | 0 | 8 | 1 | -2 | 0 | · | · | · | ·
CCOC(=O)c1cc(-c2ccccc2)n(Cc2cc(CC)no2)n1 | · | -7 | 14 | -1 | -7 | 0 | · | · | · | ·
C=CCN(C(=O)CCC(=O)Nc1cc(C)on1)C(C(=O)NC1CCCC1)c1ccc(OC)cc1OC (centres undefined) | -19 | 0 | -6 | -2 | 6 | 0 | · | · | · | ·
COc1cc(C(=O)OC(C)CN2CCCCC2)cc(OC)c1OC (centres undefined) | 4 | -1 | 21 | 3 | 34 | 0 | · | · | · | ·
CCCCC(CC)Cn1c(O)c(/C=C2\C=NN=C2c2ccccc2)sc1=S (centres undefined) | 36 | 2 | 18 | -1 | 4 | 8.3* | 102 | 0 | 127 | 0
OCCCNCc1ccc(N(c2ccccc2)c2ccccc2)cc1 | 29 | -6 | 30 | 6 | -9 | 0 | · | · | · | ·
COc1ncccc1C(=O)NC1CCCc2c1cnn2-c1cc(C)cc(C)c1 (centres undefined) | -6 | 2 | -72 | -6 | -25 | 0 | 100 | 0 | 108 | 0
O=C1OCC/C1=C\c1ccccc1 | 35 | 1 | -7 | -15 | 13 | 6.8* | 101 | 0 | 85 | 0
COc1cc(/C=N/NC(=O)COc2ccc(C)cc2)ccc1OC(=O)c1cccs1 | 8 | 0 | -13 | 9 | 6 | 2.1* | 87 | 0 | 98 | 0
Clc1ccc(Cn2nc(-c3ccccc3)nc2-c2ccccc2)cc1 | 24 | -17 | 4 | 3 | -8 | 20* | 102 | 0 | 110 | 0
CCOCCCNC(=O)c1ccc(Cn2c(=S)[nH]c3c([nH]c4ccc(OC)cc43)c2=O)cc1 | -6 | 0 | 17 | 0 | -9 | 0 | · | · | · | ·
SMILES | NALP1 yeast inh | GASC-1 inh | NALP3 yeast inh | HDAC3 inhib | PolyA inh | Efflux pump mplx | Yeast cmpd fluor | Mdr1 pump inh | CaCdr2 efflux inh | CaCdr1 efflux inh
O=C(NCC(c1ccco1)N1CCCCC1)c1cccc(S(=O)(=O)Nc2ccc(F)cc2)c1 (centres undefined) | · | · | 0 | · | · | · | · | · | · | ·
COc1ccc(/C=N/N=C2/NC(=O)C(CC(=O)O)S2)cc1OCc1ccc(Cl)cc1 (centres undefined) | 12 | 16 | 7 | 7 | 3 | 13* | 95 | 0 | 105 | 0
CCN(C(=O)CSc1nnc2ccccn12)c1c(N)n(Cc2ccccc2)c(=O)[nH]c1=O | 5 | 3 | 15 | -1 | -14 | 5.8* | 77 | 0 | 91 | 0
O=C(O)C(c1ccccc1)N1C(=O)/C(=C\c2ccc(O)c(O)c2)SC1=S (centres undefined) | -7 | 21 | 26 | 18 | 19 | 2.0* | 116 | 0 | 125 | 0
O=C(OCc1ccccc1)c1ccc(Br)o1 | -30 | -2 | 16 | 1 | -8 | 1.1* | 100 | 0 | 116 | 0
COc1ccc2nc(SC(C)C(=O)NCC(=O)Nc3ccc(F)c(F)c3F)[nH]c2c1 (centres undefined) | · | · | 4 | · | · | · | · | · | · | ·
COc1cccc(/C(O)=C2/C(=O)C(=O)N(CCCN3CCOCC3)C2c2ccncc2)c1 (centres undefined) | 1 | 45 | 4 | -1 | 13 | 0 | · | · | · | ·
CCc1nnc(NS(=O)(=O)c2ccc(NC(=S)NC(=O)/C=C/c3ccccc3)cc2)s1 | 6 | 6 | 4 | 11 | -19 | 5.8* | 113 | 0 | 123 | 0
CC(C)C[C@H](NC(=O)OC(C)(C)C)C(=O)N[C@@H](CO)[C@H](O)[C@@H]1C[C@@H]1C(=O)NC1CCCCC1 | 15 | -15 | 10 | -4 | -6 | 0 | · | · | · | ·
Cc1ccc2sc(N(CCCN(C)C)C(=O)c3ccc(Br)s3)nc2c1C | 4 | 1 | 27 | 13 | 16 | 0.9* | 104 | 0 | 280* | 0
CCc1nc(CN(C)C(=O)C2CCC(=O)N(CCc3cccc(F)c3)C2)no1 (centres undefined) | 16 | -5 | 13 | 1 | 17 | 1 | · | · | · | ·
CCCCCCCCn1ccc(=N)cc1 | 12 | 12 | 0 | 5 | -8 | 0.8* | 97 | 0 | 108 | 0
